Experimental data: PubChem BioAssay
For some assays here: Results with a measured potency or affinity are listed apart. Active and inactive are the calls of the source. Unless noted, no rule for the calls is given here.

Key:
[1] = antimalarial activity against Dd2 strain (AID 2302;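 active = growth inhibition above 50% at the single 2 µM test dose, taken to imply half-maximal potency below 2 µM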;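 also: 0% = DMSO untreated growth and 100% = chloroquine plus artemisinin killed control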); details: P. falciparum Dd2 in RBCs, LDH growth readout, 72 h; at 2 µM; stronger effect = higher value
[2] = HepG2 cytotoxicity, primary screen, cytotoxicity control for P. falciparum antimalarial project, cell-based, ATP luminescence (AID 2303;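 active = inhibition above 50%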;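 also: 0% = DMSO wells and 100% = digitonin-killed cells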); details: HepG2 viability, 24-48 h, at 10 µM, stronger effect = higher value
[3] = target: L-lactate dehydrogenase (Plasmodium falciparum (isolate CDC / Honduras)) (UniProt Q27743); experiment: PfLDH activity inhibition – cell lysate, 3D7 strain, counter-screen for P. falciparum growth inhibition project (AID 2304);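 also: 0% = vehicle and 100% = reference inhibitor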; details: P. falciparum 3D7 crude extract, LDH APAD/NBT absorbance; at 2 µM; stronger effect = higher value
Chain of L-lactate dehydrogenase (Plasmodium falciparum (isolate CDC / Honduras)) (Q27743 whole entry, looked up): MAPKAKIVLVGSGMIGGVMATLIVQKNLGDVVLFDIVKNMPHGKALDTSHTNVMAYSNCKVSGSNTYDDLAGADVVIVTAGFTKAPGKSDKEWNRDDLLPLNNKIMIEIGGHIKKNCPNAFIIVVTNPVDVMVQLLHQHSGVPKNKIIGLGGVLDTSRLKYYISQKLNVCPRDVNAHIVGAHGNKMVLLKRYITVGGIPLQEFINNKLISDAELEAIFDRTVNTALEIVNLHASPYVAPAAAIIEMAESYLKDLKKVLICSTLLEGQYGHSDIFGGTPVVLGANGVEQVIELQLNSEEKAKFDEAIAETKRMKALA

[4] = inhibition of 3D7 malaria parasite growth – strain 3D7 (AID 2306);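 also: 0% = DMSO wells and 100% = chloroquine plus artemisinin control wells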; details: P. falciparum 3D7 erythrocytic growth, LDH absorbance, 72 h; at 2 µM; stronger effect = higher value
[5] = target: Calcium-dependent protein kinase 1 (Plasmodium falciparum (isolate 3D7)) (UniProt P62344); experiment: PfCDPK1 kinase inhibitors, biochemical, TCAMS library (AID 1159585; cut-off not given, nearly all actives have IC50 up to about 0.98 µM;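 also: inhibitors leave more ATP so luminescence rises with inhibition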); details: recombinant PfCDPK1, Kinase-Glo ATP depletion luminescence
Chain of Calcium-dependent protein kinase 1 (Plasmodium falciparum (isolate 3D7)) (P62344 whole entry, looked up): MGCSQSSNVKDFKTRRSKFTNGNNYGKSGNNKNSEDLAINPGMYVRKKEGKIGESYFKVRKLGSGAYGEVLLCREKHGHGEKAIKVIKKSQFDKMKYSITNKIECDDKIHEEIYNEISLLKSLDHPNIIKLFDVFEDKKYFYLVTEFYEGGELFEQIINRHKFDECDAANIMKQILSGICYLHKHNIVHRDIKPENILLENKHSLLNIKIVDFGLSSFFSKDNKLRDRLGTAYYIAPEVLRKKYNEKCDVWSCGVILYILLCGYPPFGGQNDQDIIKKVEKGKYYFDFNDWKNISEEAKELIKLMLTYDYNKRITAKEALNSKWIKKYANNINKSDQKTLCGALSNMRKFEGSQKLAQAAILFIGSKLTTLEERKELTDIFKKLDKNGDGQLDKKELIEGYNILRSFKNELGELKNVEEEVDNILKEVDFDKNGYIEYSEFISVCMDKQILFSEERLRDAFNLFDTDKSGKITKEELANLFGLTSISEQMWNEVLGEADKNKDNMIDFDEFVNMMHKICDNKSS

[6] = target: Plasmodium falciparum protein kinase 6 (PK6, PF3D7_1337100) (UniProt Q8IDW1); experiment: PfPK6 kinase inhibitors, biochemical, TCAMS library (AID 1159586); details: recombinant PfPK6, Kinase-Glo ATP depletion luminescence
Chain of Plasmodium falciparum protein kinase 6 (PK6, PF3D7_1337100) (Q8IDW1 1-305): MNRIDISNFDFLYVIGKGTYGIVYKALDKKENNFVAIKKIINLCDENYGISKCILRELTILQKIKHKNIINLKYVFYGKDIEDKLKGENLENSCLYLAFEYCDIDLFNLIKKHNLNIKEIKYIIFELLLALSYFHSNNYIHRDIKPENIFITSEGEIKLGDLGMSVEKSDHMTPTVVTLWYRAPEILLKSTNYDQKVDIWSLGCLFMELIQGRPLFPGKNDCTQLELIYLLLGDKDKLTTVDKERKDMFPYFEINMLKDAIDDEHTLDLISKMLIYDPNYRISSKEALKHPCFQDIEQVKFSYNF

[7] = target: Protein kinase 7 (PK7), Plasmodium falciparum 3D7 (PF3D7_0213400) (UniProt Q7YTF7); experiment: inhibition of Plasmodium PK7 catalytic activity – biochemical, TCAMS antimalarial set, Kinase-Glo luminescence (AID 1159587); details: recombinant PfPK7, Kinase-Glo ATP depletion luminescence
Chain of Protein kinase 7 (PK7), Plasmodium falciparum 3D7 (PF3D7_0213400) (Q7YTF7 1-343): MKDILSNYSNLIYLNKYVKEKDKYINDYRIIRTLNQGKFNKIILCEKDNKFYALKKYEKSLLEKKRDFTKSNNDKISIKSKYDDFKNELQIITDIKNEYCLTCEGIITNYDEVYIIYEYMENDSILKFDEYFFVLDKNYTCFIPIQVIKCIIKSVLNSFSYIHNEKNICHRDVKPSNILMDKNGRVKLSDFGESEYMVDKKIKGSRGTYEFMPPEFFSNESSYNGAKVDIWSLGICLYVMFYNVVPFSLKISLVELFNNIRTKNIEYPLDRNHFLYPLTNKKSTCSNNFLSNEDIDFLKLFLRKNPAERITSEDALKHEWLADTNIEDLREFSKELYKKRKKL

[8] = target: Calcium-dependent protein kinase 4 (Plasmodium falciparum (isolate 3D7)) (UniProt Q8IBS5); experiment: PfCDPK4 kinase inhibitors, biochemical, TCAMS library (AID 1159588; cut-off not given, nearly all actives have IC50 up to about 0.91 µM); details: recombinant PfCDPK4, Kinase-Glo ATP depletion luminescence
Chain of Calcium-dependent protein kinase 4 (Plasmodium falciparum (isolate 3D7)) (Q8IBS5 whole entry, looked up): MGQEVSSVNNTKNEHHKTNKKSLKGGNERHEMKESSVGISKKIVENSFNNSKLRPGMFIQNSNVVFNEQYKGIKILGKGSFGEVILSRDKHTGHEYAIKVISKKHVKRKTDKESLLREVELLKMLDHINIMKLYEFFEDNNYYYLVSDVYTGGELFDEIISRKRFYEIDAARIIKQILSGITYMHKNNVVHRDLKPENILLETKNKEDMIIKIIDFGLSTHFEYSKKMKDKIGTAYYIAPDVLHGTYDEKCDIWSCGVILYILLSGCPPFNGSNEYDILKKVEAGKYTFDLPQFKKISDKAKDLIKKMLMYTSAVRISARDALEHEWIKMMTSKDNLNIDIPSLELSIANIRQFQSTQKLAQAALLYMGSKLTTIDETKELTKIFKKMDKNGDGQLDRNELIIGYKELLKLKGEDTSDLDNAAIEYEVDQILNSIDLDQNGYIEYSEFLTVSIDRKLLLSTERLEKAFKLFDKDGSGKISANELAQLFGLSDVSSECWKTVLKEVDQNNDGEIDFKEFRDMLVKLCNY

O=C(/C=C/c1c[nH]c2ccccc12)NCCCCCN1CCC(c2c[nH]c3ccccc23)CC1
inactive: growth inhibition [1] 0% | inhibition [2] 20% | inhibition [3] 5% | outcome [5] | outcome [6] | outcome [7] | outcome [8]
active: growth inhibition [4] 96%

O=C(/C=C/c1ccccc1Cl)Nc1ccc(Br)c(OCCN2CCCCC2)c1
active: growth inhibition [4] 99%
inactive: growth inhibition [1] 25% | inhibition [2] 11% | inhibition [3] -4% | outcome [5] | outcome [6] | outcome [7] | outcome [8]

CCCN(CC1CC1)c1ncc(-c2cccc(CNCc3ccccc3O)c2)cn1
active: growth inhibition [1] 98% | growth inhibition [4] 97%
inactive: inhibition [2] 15% | inhibition [3] -8% | outcome [5] | outcome [6] | outcome [7] | outcome [8]

CN(CCO)Cc1ccc(-c2ccc(NS(=O)(=O)c3cccc4cccnc34)cc2)cc1
inactive: inhibition [2] 28% | inhibition [3] -1% | outcome [5] | outcome [6] | outcome [7] | outcome [8]
active: growth inhibition [1] 84% | growth inhibition [4] 99%

Nc1nc(N)c2cc(CNc3ccc(Cl)c(Cl)c3)ccc2n1
active: growth inhibition [1] 55% | inhibition [2] 62% | growth inhibition [4] 93%
inactive: inhibition [3] 5% | outcome [5] | outcome [6] | outcome [7] | outcome [8]

c1cc(C2=N[C@H]3CCCC[C@@H]3N2)ccc1OCCCCCOc1ccc(C2=N[C@@H]3CCCC[C@H]3N2)cc1
active: inhibition [2] 80% | growth inhibition [4] 101%
inactive: growth inhibition [1] 23% | inhibition [3] -5% | outcome [5] | outcome [6] | outcome [7] | outcome [8]

O=C(Nc1ccc(-c2ccc(-c3nc4ccccc4[nH]3)s2)cc1)c1ccncc1
active: growth inhibition [1] 95% | growth inhibition [4] 94%
inactive: inhibition [2] 21% | inhibition [3] -5% | outcome [5] | outcome [6] | outcome [7] | outcome [8]

CC(C)c1ccc(NC(=O)c2ccc(C(=O)NC3CCN(Cc4ccsc4)C3)cc2)cc1 (stereo not given)
inactive: growth inhibition [1] 28% | inhibition [2] 17% | inhibition [3] -2% | outcome [5] | outcome [6] | outcome [7] | outcome [8]
active: growth inhibition [4] 82%

CC(C)c1ccc(OCC(O)CN(C)C(C)C(O)c2ccccc2)c(Br)c1 (stereo not given)
inactive: inhibition [2] 36% | inhibition [3] -3% | outcome [5] | outcome [6] | outcome [7] | outcome [8]
active: growth inhibition [1] 97% | growth inhibition [4] 95%

CCN(CC)CCN(Cc1ccc(-c2ccc(C(F)(F)F)cc2)cc1)C(=O)Cn1c(CCc2cccc(F)c2F)nc(=O)c2sccc21
inactive: inhibition [3] 6% | outcome [5] | outcome [6] | outcome [7] | outcome [8]
active: growth inhibition [1] 70% | inhibition [2] 70% | growth inhibition [4] 96%

CC[C@]1(C)C[C@@H](NC(=O)NC(=O)c2ccc(OC)cc2)[C@]2(C)[C@H](C)CC[C@]3(CCC(=O)[C@H]32)[C@@H](C)[C@@H]1OC(=O)NC(=O)c1ccc(OC)cc1
inactive: inhibition [2] 10% | inhibition [3] -5% | outcome [5] | outcome [6] | outcome [7] | outcome [8]
active: growth inhibition [1] 98% | growth inhibition [4] 100%

COc1ccc2c(NN=Cc3cccc(C)n3)cc(-c3ccccc3)nc2c1
active: growth inhibition [4] 97%
inactive: growth inhibition [1] 25% | inhibition [2] -7% | inhibition [3] 3% | outcome [5] | outcome [6] | outcome [7] | outcome [8]

O=S(=O)(NCCN1CCCC1)c1ccc(-c2cccc(CNCc3ccc(F)cc3)c2)cc1
active: inhibition [2] 76% | growth inhibition [4] 100%
inactive: growth inhibition [1] 41% | inhibition [3] -2% | outcome [5] | outcome [6] | outcome [7] | outcome [8]

CCCCC(=O)Nc1nc2ccc([N+](=O)[O-])cc2s1
inactive: inhibition [2] 9% | inhibition [3] -5% | outcome [5] | outcome [6] | outcome [7] | outcome [8]
active: growth inhibition [1] 69% | growth inhibition [4] 91%

COc1cc2nc(NCCc3ccccc3)nc(NCCc3ccccc3)c2cc1OC
active: growth inhibition [1] 100% | inhibition [2] 99% | growth inhibition [4] 101%
inactive: inhibition [3] 2% | outcome [5] | outcome [6] | outcome [7] | outcome [8]

CCOc1cccc(C2c3c(oc4ccccc4c3=O)C(=O)N2CCN(CC)CC)c1 (stereo not given)
active: growth inhibition [1] 66% | growth inhibition [4] 100%
inactive: inhibition [2] 5% | inhibition [3] -2% | outcome [5] | outcome [6] | outcome [7] | outcome [8]

CN1CCN(CCc2ccc3nc(-c4csc(Cc5cc(Cl)ccc5OCc5ccccc5)n4)[nH]c3c2)CC1
active: growth inhibition [1] 97% | growth inhibition [4] 101%
inactive: inhibition [2] 30% | inhibition [3] -1% | outcome [5] | outcome [6] | outcome [7] | outcome [8]

Clc1ccc2c(NN=Cc3cccs3)ccnc2c1
inactive: inhibition [2] -4% | inhibition [3] 2% | outcome [5] | outcome [6] | outcome [7] | outcome [8]
active: growth inhibition [1] 96% | growth inhibition [4] 100%

N#Cc1ccc(CN2CCCN(Cc3cccc(NC(=O)c4ccc(Cl)c(Cl)c4)c3)CC2)cc1
active: growth inhibition [4] 95%
inactive: growth inhibition [1] 10% | inhibition [2] 19% | inhibition [3] -1% | outcome [5] | outcome [6] | outcome [7] | outcome [8]

Cc1ccc2nc3c(cc(C(=O)NCCc4ccccc4)c(=N)n3CCCOC(C)C)c(=O)n2c1
active: growth inhibition [4] 96%
inactive: growth inhibition [1] 12% | inhibition [2] 15% | inhibition [3] 0% | outcome [5] | outcome [6] | outcome [7] | outcome [8]

c1ccc(-c2cc(NCc3cccc4ccccc34)c3[nH]ncc3n2)cc1
active: growth inhibition [4] 93%
inactive: growth inhibition [1] 5% | inhibition [2] 7% | inhibition [3] -8% | outcome [5] | outcome [6] | outcome [7] | outcome [8]

CC1N=C(N)N=C(N)N1OCc1cccc2ccccc12 (stereo not given)
inactive: growth inhibition [1] 4% | inhibition [3] -2% | outcome [5] | outcome [6] | outcome [7] | outcome [8]
active: inhibition [2] 66% | growth inhibition [4] 93%

CCCN(CCC)C(=O)c1cc(-c2cccc(C)c2)nc2ccccc12
active: growth inhibition [1] 59% | growth inhibition [4] 86%
inactive: inhibition [2] 17% | inhibition [3] -6% | outcome [5] | outcome [6] | outcome [7] | outcome [8]

Cc1cc(NC(=O)Nc2ccc(C(C)C)cc2)c2ccccc2n1
active: growth inhibition [4] 99%
inactive: growth inhibition [1] 16% | inhibition [2] 7% | inhibition [3] -1% | outcome [5] | outcome [6] | outcome [7] | outcome [8]

COc1ccc(-c2nc(NC(=O)CSc3ccccc3)sc2C)cc1
inactive: growth inhibition [1] 31% | inhibition [2] 6% | inhibition [3] 2% | outcome [5] | outcome [6] | outcome [7] | outcome [8]
active: growth inhibition [4] 94%

CC1CN(Cc2ccc(C#N)cc2)CCN1c1ccc(NC(=O)c2cccs2)cc1 (stereo not given)
active: growth inhibition [1] 89% | growth inhibition [4] 93%
inactive: inhibition [2] 8% | inhibition [3] 2% | outcome [5] | outcome [6] | outcome [7] | outcome [8]

O=C(CC1NC(=O)c2ccccc21)Nc1ccc(-c2cccc(-c3nc4ccc(C(F)(F)F)cc4[nH]3)c2)cc1 (stereo not given)
inactive: growth inhibition [1] 36% | inhibition [3] -4% | outcome [5] | outcome [6] | outcome [7] | outcome [8]
active: inhibition [2] 69% | growth inhibition [4] 95%

O=c1cc(NCCCNCc2cn(S(=O)(=O)c3ccccc3)c3ccccc23)[nH]c2ccccc12
active: growth inhibition [4] 91%
inactive: growth inhibition [1] 29% | inhibition [2] 17% | inhibition [3] -2% | outcome [5] | outcome [6] | outcome [7] | outcome [8]

O=C(Nc1cccc(-c2cccc(-c3nc4ccc(F)cc4[nH]3)c2)c1)c1cnc[nH]1
active: growth inhibition [1] 87% | growth inhibition [4] 100%
inactive: inhibition [2] 13% | inhibition [3] -1% | outcome [5] | outcome [6] | outcome [7] | outcome [8]

CCOC(=O)c1ccc(NC(=O)c2ccccc2C(=O)O)cc1
inactive: growth inhibition [1] 0% | inhibition [2] 2% | inhibition [3] -3% | outcome [5] | outcome [6] | outcome [7] | outcome [8]
active: growth inhibition [4] 92%

O=C(NCCCCCN1CCC(c2ccc(O)cc2)CC1)c1ccc(-c2ccccc2)cc1
active: growth inhibition [4] 92%
inactive: growth inhibition [1] -7% | inhibition [2] 28% | inhibition [3] -1% | outcome [5] | outcome [6] | outcome [7] | outcome [8]

CN1CCN(CCCN(Cc2cccc(-c3ccc(CNCc4ccc5c(c4)OCO5)cc3)c2)C(=O)Nc2ccccc2)CC1
active: growth inhibition [1] 69% | growth inhibition [4] 98%
inactive: inhibition [2] 39% | inhibition [3] 4% | outcome [5] | outcome [6] | outcome [7] | outcome [8]

O=C(Cc1cccs1)NC(CCCN1CCC(Oc2cccc(Cl)c2)CC1)c1ccc(Cl)c(Cl)c1 (stereo not given)
active: growth inhibition [1] 70% | growth inhibition [4] 86%
inactive: inhibition [2] 39% | inhibition [3] 3% | outcome [5] | outcome [6] | outcome [7] | outcome [8]

O=C(C=Cc1ccc(Cl)c(Cl)c1)NCCCCCN1CCC(CCNC(=O)c2cccc3ccccc23)CC1
inactive: growth inhibition [1] -1% | inhibition [2] 17% | inhibition [3] 4% | outcome [5] | outcome [6] | outcome [7] | outcome [8]
active: growth inhibition [4] 85%

CCc1ccccc1N=C1c2c(cccc2[N+](=O)[O-])C(=O)C1C(C)=O (stereo not given)
inactive: inhibition [2] -6% | inhibition [3] 4% | outcome [5] | outcome [6] | outcome [7] | outcome [8]
active: growth inhibition [1] 96% | growth inhibition [4] 99%

O=C(CNc1ccncc1)c1c[nH]c2ccccc12
inactive: inhibition [2] 31% | inhibition [3] -3% | outcome [5] | outcome [6] | outcome [7] | outcome [8]
active: growth inhibition [1] 62% | growth inhibition [4] 90%

O=S(=O)(NCCN1CCCC1)c1ccc(-c2ccc(CNCc3ccc(F)cc3)cc2)cc1
inactive: growth inhibition [1] 44% | inhibition [2] 42% | inhibition [3] 4% | outcome [5] | outcome [6] | outcome [7] | outcome [8]
active: growth inhibition [4] 94%

Cc1cccc2[nH]c(-c3cccc(-c4cccc(NC(=O)Nc5ccccc5)c4)c3)nc12
active: growth inhibition [1] 64% | growth inhibition [4] 101%
inactive: inhibition [2] 8% | inhibition [3] -6% | outcome [5] | outcome [6] | outcome [7] | outcome [8]

COc1ccc2c(NN=Cc3ccc(OC)c4ccccc34)cc(C)nc2c1
active: growth inhibition [1] 99% | growth inhibition [4] 101%
inactive: inhibition [2] 3% | inhibition [3] -4% | outcome [5] | outcome [6] | outcome [7] | outcome [8]

COc1cc2nc(NCCn3ccnc3C)nc(NCCc3ccccc3)c2cc1OC
inactive: growth inhibition [1] 0% | inhibition [2] 21% | inhibition [3] -6% | outcome [5] | outcome [6] | outcome [7] | outcome [8]
active: growth inhibition [4] 99%
